Assay [1] is described as follows: inhibitors of TNFa-induced NFkB p65 translocation, primary screen, imaging, HUVEC, MLSMR starter and 10KST1 sets (AID 438;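 active = inhibition above 20% together with a positive visual image hit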;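 note: compound added about 3h40 before a 20 min TNFalpha stimulation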;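 for inhibition: signal is the nuclear over cytoplasmic p65 intensity ratio per well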). The note with it: HUVEC TNFa-induced p65 nuclear translocation; cell count: measured here: nuclei count (cytotoxicity indicator), at 2.08 µM; inhibition: at 2 µM, stronger effect = higher value, 0% TNFa-plus-vehicle, 100% no-TNFa wells.
Assay [2] can be described thus: inhibitors of mutant huntingtin aggregation, primary screen, imaging, exon1htt(103Q)mCFP cells, high-content imaging (AID 483;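 active = visual image review flags a hit and inhibition of aggregation exceeds 20%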;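 note: compound exposure lasted 3 days before fixation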;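 for nuclei count: percent of the per-plate median nuclei count of sample wells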). The conditions noted are these: exon1htt(103Q)mCFP cell line, aggregate imaging, at 2 µM; inhibition of aggregation: stronger effect = higher value; nuclei count: measured here: cell count, toxicity.
Assay [3] can be described thus: inhibitors of E-selectin induction by TNFa, primary screen, imaging, HUVEC, immunofluorescence, MLSMR starter and 10KST1 sets (AID 487;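 active = visually confirmed hit in the image check and inhibition above 20%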;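 for inhibition: signal is fraction of cell area covered by stained E-selectin grains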;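 for nuclei count: 100% = median nuclei count of all wells on the same plate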). The note with it: HUVEC TNFalpha-induced E-selectin immunofluorescence imaging, at 2 µM; inhibition: stronger effect = higher value; nuclei count: measured here: cell number, toxicity.
The target of assay [4] is Voltage-gated potassium channel subunit beta-2 (Rattus norvegicus) (UniProt P62483). The experiment in a line: KvBeta enzyme negative modulators, primary screen, biochemical, NADPH fluorescence (AID 622;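 active = fluorescence slope higher than the sample average by over 3 SD, cut at about -0.22 in these data, passing the limit was not always enough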;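 note: slope of raw intensity against log time taken from 70 to 1610 s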). The note with it: recombinant KvBeta, 4-cyanobenzaldehyde reduction, at 10 µM, stronger effect = higher value.
Voltage-gated potassium channel subunit beta-2 (Rattus norvegicus), sequence (P62483 whole entry, looked up): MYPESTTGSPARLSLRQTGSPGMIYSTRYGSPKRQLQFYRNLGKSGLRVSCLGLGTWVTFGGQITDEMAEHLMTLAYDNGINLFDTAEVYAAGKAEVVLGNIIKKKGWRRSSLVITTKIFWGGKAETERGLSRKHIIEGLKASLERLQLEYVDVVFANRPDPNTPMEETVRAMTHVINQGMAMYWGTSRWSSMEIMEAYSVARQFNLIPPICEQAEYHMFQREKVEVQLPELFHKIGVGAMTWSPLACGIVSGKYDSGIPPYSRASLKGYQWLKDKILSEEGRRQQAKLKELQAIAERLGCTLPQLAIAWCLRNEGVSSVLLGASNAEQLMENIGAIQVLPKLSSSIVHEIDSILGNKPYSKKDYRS
Assay [5] shares this target. As to the kind of experiment: KvBeta positive modulators, primary screen, biochemical, NADPH fluorescence (AID 623;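 active = NADPH fluorescence slope more negative than the mean of all samples by about 3 SD, 99.7% confidence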;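 note: fluorescence intensity change per second fitted from 20 to 320 s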). The conditions noted are these: Recombinant KvBeta, NADPH fluorescence decrease slope, 10 min; at 10 µM; stronger effect = lower value.
The target in assay [6] is Alpha-2C adrenergic receptor (Homo sapiens) (UniProt P18825). As to the kind of experiment: modulators of alpha2C/GIRK thallium flux, primary screen, cell-based, HEK293 alpha2C/GIRK1/2 (AID 624;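 active = fluorescence slope after compound addition differing from the mean of all screened samples at 99.7% confidence, in either direction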;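 note: slope of fluorescence ratio to pre-addition baseline per second over 15 to 24 s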). The note with it: thallium flux BTC fluorescence, at 10 µM, actives lie on both sides.
Alpha-2C adrenergic receptor (Homo sapiens), sequence (P18825 whole entry, looked up): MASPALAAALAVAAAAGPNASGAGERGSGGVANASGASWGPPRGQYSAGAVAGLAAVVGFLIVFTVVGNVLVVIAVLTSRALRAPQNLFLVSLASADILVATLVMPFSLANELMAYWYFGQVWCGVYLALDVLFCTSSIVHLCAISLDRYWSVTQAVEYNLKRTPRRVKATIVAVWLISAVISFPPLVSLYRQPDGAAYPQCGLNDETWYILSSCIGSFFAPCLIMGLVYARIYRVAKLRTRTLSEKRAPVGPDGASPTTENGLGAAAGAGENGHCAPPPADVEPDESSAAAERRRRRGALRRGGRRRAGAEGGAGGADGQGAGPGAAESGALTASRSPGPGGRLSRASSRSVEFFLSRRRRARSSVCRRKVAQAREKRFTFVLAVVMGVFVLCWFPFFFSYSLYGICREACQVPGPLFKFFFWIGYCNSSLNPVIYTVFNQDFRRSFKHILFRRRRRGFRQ
Assay [7] in a line: inhibitors of Sendai virus-induced IRF3 signaling, primary screen, TLR/RLR signaling modifier project, cell-based, Sendai virus stimulus, luciferase, 10K MLSCN set (AID 602276).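 Note: firefly luciferase from ISG56 promoter only with Renilla not read in this screen; 0% = Sendai virus plus DMSO and 100% = medium plus DMSO without virus.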 The conditions noted are these: HEK293 RL24 IRF3 luciferase reporter, at 10 µM, stronger effect = higher value. Background: Reporter assays use an easily measured gene product as a stand-in for the process of interest.

The nature of assay [8]: inhibitors of poly I:C-induced TLR3 signaling, primary screen, cell-based, poly I:C stimulus, luciferase, 10K MLSCN set (AID 602277;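 active = inhibition of the reporter signal at or above 50%; inactive = inhibition below 50%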). The conditions noted are these: HEK293-TLR3 RL24 IRF3 luciferase reporter, at 10 µM, stronger effect = higher value.

A word on the inhibition: it is the relative decrease from the control value, in per cent.

SMILES strings stand for the structures. Activity calls are given as the source filed them.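 Rule for the calls, unless noted: active = inhibition at or above 50% at 10 µM; inactive = inhibition below 50%.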

Turning to `CCn1c(=S)ccc2ccc(OC)cc21`, the cell count in assay [1] worked out at 296. In addition, the inhibition in assay [1] was 5.3% (inactive); in assay [3], -13.4% (inactive); in assay [7], -6.3% (inactive); in assay [8] it was 29% (inactive). Besides, the inhibition of aggregation in assay [2] was -4.2% (inactive). The nuclei count came to 77.6% in assay [2] and 120% in assay [3]. In assay [4], the fluorescence slope was -0.599 (inactive). In assay [5], the NADPH fluorescence slope is -9.6e-06 (inactive). The slope in assay [6] was 0.0055 (inactive).
Take `CCN(CCCNC(=O)CCNC(=O)Cn1ccc2ccccc2c1=O)c1ccccc1`: the cell count in assay [1] was 393. In addition, the inhibition in assay [1] was 4.5% (inactive); in assay [3], -106% (inactive); in assay [7], -0.268% (inactive); in assay [8], -15.2% (inactive). For the same compound, the inhibition of aggregation in assay [2] is -6.3% (inactive). The values for the nuclei count in assay [2] and in assay [3] were 103% and 118%, respectively. Further, the fluorescence slope in assay [4] was -0.441 (inactive). In addition, in assay [5], the NADPH fluorescence slope is -8.2e-06 (inactive). Besides, in assay [6], the slope is 0.00588 (inactive).
With `CCN(CC)CCOC(=O)c1ccc(NC(=O)COc2cc(=O)n(CC)c3ccccc23)cc1`, the cell count in assay [1] turned out to be 386. Moreover, the inhibition was 6.7% (inactive) in assay [1], -26.7% (inactive) in assay [3], -1.28% (inactive) in assay [7] and -7.01% (inactive) in assay [8]. Further, in assay [2], the inhibition of aggregation is -6.9% (inactive). Moreover, the nuclei count in assay [2] was 108%; in assay [3], 117%. The fluorescence slope in assay [4] is -0.514 (inactive). In assay [5], the NADPH fluorescence slope was 4.9e-05 (inactive). Also, the slope in assay [6] is 0.00772 (inactive).
As to `CCCCN1C(=O)C2C(C(=O)Nc3cccc(OC)c3)C3C=CC2(O3)C1C(=O)NC1CCCCC1C` (centres undefined), in assay [1], the cell count was found to be 423. The inhibition in assay [1] was 3.1% (inactive); in assay [3], -50% (inactive); in assay [7], 14.1% (inactive); in assay [8] it was 24.4% (inactive). For the same compound, in assay [2], the inhibition of aggregation is 1.7% (inactive). Besides, the figures for the nuclei count in assay [2] and in assay [3] were 109% and 112%, respectively. Besides, the fluorescence slope in assay [4] is -0.503 (inactive). Further, the NADPH fluorescence slope in assay [5] was -2.7e-05 (inactive). In addition, in assay [6], the slope is 0.00569 (inactive).
Regarding `COCCCNC(=O)Cn1cc2c(n1)CCC(C)C2` (centres undefined), the cell count in assay [1] amounted to 767. The inhibition was -6.1% (inactive) in assay [1], -27.6% (inactive) in assay [3], 4.22% (inactive) in assay [7] and 12.1% (inactive) in assay [8]. In assay [2], the inhibition of aggregation is -6% (inactive). For the same compound, the nuclei count in assay [2] was found to be 104%; in assay [3], 121%. Further, in assay [4], the fluorescence slope is -0.652 (inactive). The NADPH fluorescence slope in assay [5] was 2.7e-06 (inactive). For the same compound, the slope in assay [6] was 0.00615 (inactive).
For the compound `CCCN(Cc1cc2ccc(C)cc2[nH]c1=O)C(=O)c1cccnc1`, the cell count in assay [1] was 779. The inhibition was 2.6% (inactive) in assay [1], -5.8% (inactive) in assay [3], 11.3% (inactive) in assay [7] and 27.1% (inactive) in assay [8]. In addition, in assay [2], the inhibition of aggregation is -34.8% (inactive). For the same compound, the nuclei count in assay [2] was determined as 104%; in assay [3], 109%. In addition, the fluorescence slope in assay [4] was -0.46 (inactive). Moreover, in assay [5], the NADPH fluorescence slope was 1.6e-05 (inactive). Also, in assay [6], the slope was 0.00624 (inactive).
Turning to `Cc1ccnc2c(N3C(=O)C4C5C=CC(C5)C4(C)C3=O)cccc12` (centres undefined), the cell count in assay [1] stood at 630. Further, the inhibition in assay [1] was -6.5% (inactive); in assay [3], -13.1% (inactive); in assay [7], 5.21% (inactive); in assay [8], 28.5% (inactive). Besides, the inhibition of aggregation in assay [2] was -2.2% (inactive). Moreover, the nuclei count was 94.9% in assay [2] and 111% in assay [3]. Besides, the fluorescence slope in assay [4] was -0.556 (inactive). Also, the NADPH fluorescence slope in assay [5] is -1.1e-05 (inactive). Besides, in assay [6], the slope was 0.00676 (inactive).
With `O=C(c1ccco1)N1CCN(S(=O)(=O)c2ccc(Oc3ccccc3)cc2)CC1`, the cell count in assay [1] was determined as 243. Besides, the inhibition in assay [1] is 22.6% (inactive); in assay [3], -81.4% (inactive); in assay [7], 5.47% (inactive); in assay [8] it was -52.2% (inactive). In addition, the inhibition of aggregation in assay [2] is -4.9% (inactive). Also, the nuclei count in assay [2] was 77.4%; in assay [3], 111%. The fluorescence slope in assay [4] was -0.519 (inactive). In assay [5], the NADPH fluorescence slope is 2.5e-06 (inactive). Further, in assay [6], the slope is 0.00632 (inactive).
On to `Fc1ccc(Cn2nnc(-c3ccc(CN4CCOCC4)cc3)n2)cc1`, for which the cell count in assay [1] came to 299. Further, the inhibition is 4.3% (inactive) in assay [1], 9.3% (inactive) in assay [3], -2.6% (inactive) in assay [7] and -37.2% (inactive) in assay [8]. Also, the inhibition of aggregation in assay [2] was 11.5% (inactive). In addition, the values for the nuclei count in assay [2] and in assay [3] were 102% and 117%, respectively. The fluorescence slope in assay [4] was -0.44 (inactive). In addition, in assay [5], the NADPH fluorescence slope is -1.1e-05 (inactive). Moreover, the slope in assay [6] is 0.00406 (inactive).
Regarding `O=C(NCC1CCCO1)C1CCC(CNS(=O)(=O)c2ccccc2)CC1` (centres undefined), in assay [1], the cell count was determined as 341. Besides, the inhibition in assay [1] is 8.1% (inactive); in assay [3] it was -24.2% (inactive); in assay [7] it was 7.1% (inactive); in assay [8] it was 10.8% (inactive). Moreover, the inhibition of aggregation in assay [2] is -6% (inactive). In addition, the values for the nuclei count in assay [2] and in assay [3] were 110% and 115%, respectively. For the same compound, in assay [4], the fluorescence slope was -0.499 (inactive). Moreover, the NADPH fluorescence slope in assay [5] was -4e-05 (inactive). The slope in assay [6] is 0.00661 (inactive).
For `O=C1CC(N2CCN(c3ccc(Cl)c(Cl)c3)CC2)C(=O)N1` (centres undefined), the cell count in assay [1] amounted to 361. The inhibition in assay [1] was 0.7% (inactive); in assay [3], 25.6% (inactive); in assay [7], -2.47% (inactive); in assay [8] it was 20.7% (inactive). Further, the inhibition of aggregation in assay [2] was -7.2% (inactive). Besides, the nuclei count came out at 87.1% in assay [2] and 98.6% in assay [3]. In addition, the fluorescence slope in assay [4] was -0.466 (inactive). For the same compound, in assay [5], the NADPH fluorescence slope was -4.7e-05 (inactive). In addition, the slope in assay [6] was 0.00625 (inactive).
Regarding `O=C(CN1CCN(c2nc(-c3ccc(F)cc3)cs2)CC1)NCc1ccc2c(c1)OCO2`, in assay [1], the cell count came out at 491. Besides, the inhibition in assay [1] is 9.9% (inactive); in assay [3], -34.5% (inactive); in assay [7], 16.7% (inactive); in assay [8], 17.8% (inactive). Besides, in assay [2], the inhibition of aggregation was 5.2% (inactive). In addition, the figures for the nuclei count in assay [2] and in assay [3] were 108% and 107%, respectively. For the same compound, the fluorescence slope in assay [4] is -0.582 (inactive). In addition, the NADPH fluorescence slope in assay [5] is -2.2e-05 (inactive). For the same compound, the slope in assay [6] was 0.00522 (inactive).
Turning to `Cc1cc2cc(CCNC(=O)CC(C)C)c(=O)[nH]c2cc1C`, the cell count in assay [1] came out at 633. The inhibition in assay [1] is -5.8% (inactive); in assay [3], -40% (inactive); in assay [7], -11.5% (inactive); in assay [8], -9.56% (inactive). Moreover, the inhibition of aggregation in assay [2] was 15.1% (inactive). Besides, the nuclei count in assay [2] turned out to be 83.5%; in assay [3], 107%. Moreover, the fluorescence slope in assay [4] was -0.595 (inactive). Moreover, the NADPH fluorescence slope in assay [5] was -2.7e-05 (inactive). Moreover, the slope in assay [6] was 0.00623 (inactive).
Turning to `Cc1ccc(CNC(=O)C2CCCN(S(=O)(=O)c3cnc[nH]3)C2)cc1` (centres undefined), the cell count in assay [1] was determined as 768. Moreover, the inhibition in assay [1] was -11% (inactive); in assay [3], -23.4% (inactive); in assay [7], -2.34% (inactive); in assay [8], 15.9% (inactive). Besides, the inhibition of aggregation in assay [2] is -30.5% (inactive). For the same compound, the nuclei count was found to be 102% in assay [2] and 92.7% in assay [3]. Besides, the fluorescence slope in assay [4] is -0.538 (inactive). For the same compound, the NADPH fluorescence slope in assay [5] was -1.6e-05 (inactive). Besides, the slope in assay [6] was 0.00735 (inactive).

For the origin of these results see PubChem BioAssay.
